PubChem BioAssay (NCATS)
Where “and” joins values, the source holds several entries; their conditions need not be identical. Equal entries are not always repeated. Inconclusive results are not listed. Where a structure was tested more than once in an assay, its records may differ in their call. Calls of active or inactive are those of the source. Unless noted, calls come from the whole dose curve; as a rule, active = well fitted curve in either direction with a large enough effect (not every such curve was filed as active); inconclusive = small, poorly fitted or top-dose-only effect, or another doubt; inactive = flat fitted curve, though single readings scatter.

Key:
[1] = biological target: Cytochrome P450 1A2 (Homo sapiens) (UniProt P05177); test: p450-cyp1a2 (AID 410; calls by dose curve; note: potency is the fitted concentration of half-maximal effect;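 for activity change, negative = inhibition: -100% = full effect of reference inhibitor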)
Cytochrome P450 1A2 (Homo sapiens), sequence (P05177 whole entry, looked up): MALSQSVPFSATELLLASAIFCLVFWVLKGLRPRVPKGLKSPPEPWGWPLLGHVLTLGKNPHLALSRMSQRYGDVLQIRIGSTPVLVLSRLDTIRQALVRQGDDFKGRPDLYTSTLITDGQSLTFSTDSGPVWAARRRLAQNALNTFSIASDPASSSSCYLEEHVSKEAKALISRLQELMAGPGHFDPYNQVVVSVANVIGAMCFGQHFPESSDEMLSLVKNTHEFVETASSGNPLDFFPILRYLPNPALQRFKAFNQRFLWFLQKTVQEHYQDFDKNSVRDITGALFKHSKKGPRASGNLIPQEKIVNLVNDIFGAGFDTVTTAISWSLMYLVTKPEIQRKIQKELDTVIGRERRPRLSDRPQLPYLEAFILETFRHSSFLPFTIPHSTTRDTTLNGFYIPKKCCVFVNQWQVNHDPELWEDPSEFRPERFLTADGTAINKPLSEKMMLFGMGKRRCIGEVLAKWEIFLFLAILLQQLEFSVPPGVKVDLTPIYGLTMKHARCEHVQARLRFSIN
Method in brief: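 Human CYP1A2 (20nM) demethylated Luciferin-ME at its Km (100uM) in 100mM KPO4. After 10 min compound preincubation, NADPH regeneration ran the reaction 60 min at room temperature. Luciferin was read by luminescence, normalized to 57 uM furafylline.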

[2] = biological target: Glucocorticoid receptor (Homo sapiens) (UniProt P04150); test: GR-GFP Redistribution (AID 450;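 active = compounds whose dose series gives a full or clear partial fitted curve of increased nuclear translocation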; note: potency is the fitted concentration of half-maximal effect); conditions: U2OS GR-GFP nuclear translocation, laser cytometry, 2 h
Glucocorticoid receptor (Homo sapiens), sequence (P04150 whole entry, looked up, the tested form may be a part): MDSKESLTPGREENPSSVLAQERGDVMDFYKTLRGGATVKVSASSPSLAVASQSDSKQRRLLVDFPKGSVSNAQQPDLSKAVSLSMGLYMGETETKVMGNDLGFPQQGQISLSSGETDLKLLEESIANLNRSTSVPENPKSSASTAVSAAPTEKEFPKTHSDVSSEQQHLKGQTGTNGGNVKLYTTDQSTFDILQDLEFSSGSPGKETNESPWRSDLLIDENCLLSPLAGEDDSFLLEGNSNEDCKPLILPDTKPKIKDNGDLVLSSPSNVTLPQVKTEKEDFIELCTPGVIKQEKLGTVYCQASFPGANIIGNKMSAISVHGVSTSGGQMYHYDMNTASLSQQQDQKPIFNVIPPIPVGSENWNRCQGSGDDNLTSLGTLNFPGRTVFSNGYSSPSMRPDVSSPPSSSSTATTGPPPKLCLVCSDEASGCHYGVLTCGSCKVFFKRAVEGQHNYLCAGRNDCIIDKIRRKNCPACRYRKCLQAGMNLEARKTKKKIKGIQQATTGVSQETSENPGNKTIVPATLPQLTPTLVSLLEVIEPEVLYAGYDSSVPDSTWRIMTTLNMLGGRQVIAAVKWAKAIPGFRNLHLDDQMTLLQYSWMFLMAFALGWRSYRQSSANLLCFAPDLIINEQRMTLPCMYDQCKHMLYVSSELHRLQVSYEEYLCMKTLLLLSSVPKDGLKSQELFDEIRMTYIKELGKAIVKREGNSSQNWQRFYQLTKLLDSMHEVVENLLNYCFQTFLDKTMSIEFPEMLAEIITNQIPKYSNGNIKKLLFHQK

[3] = biological target: Glucocorticoid receptor (Homo sapiens) (UniProt P04150); test: GR-EFC Redistribution (AID 451; calls by dose curve; note: potency is the fitted concentration of half-maximal effect); conditions: CHO-K1 GR-EFC translocation, beta-gal luminescence, 2 h
Method in brief: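 Translocation of GR-ED fusion to nuclear EA restores b-gal, read by luminescence after 1 h room-temperature detection. Engineered CHO-K1 biosensor cells, 1,000/well, exposed 2 h at 37 C to titrations up to 46 uM final.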

[4] = biological target: Mitogen-activated protein kinase 10 (Mus musculus) (UniProt Q61831); test: JNK3 AlphaScreen Assay (AID 530);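 note: kinase came from lysate of stimulated human HepG2 cells; signal reports phosphorylation of biotinylated GST-cJun 1-79 at Ser73 with 10 µM ATP; % is set by controls: 0 for no effect and ±100 for the full control effect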
Method in brief: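 Room-temperature AlphaScreen kinase assay; pre-activated HepG2 lysate as JNK3 source, biotin-GST-cJun(1-79) substrate, 10 uM ATP, compound 15 min preincubation.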

[5] = Stat Signaling Pathway (AID 446); conditions: ME-180 SIE beta-lactamase reporter, IL-6 stimulated, 5 h;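 note: ME-180 cervical cancer cells given 40 pM IL-6 alongside compound; SIE-controlled beta-lactamase reporter measured as 460/530 nm FRET emission ratio; % is set by controls: 0 for no effect and ±100 for the full control effect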
Method in brief: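 Reporter line: ME-180 cervical carcinoma, SIE-beta-lactamase. Treatment: compound with 40 pM IL-6, 5 hrs, 37 C, in low-serum OPTI-MEM with 10 mM HEPES pH 7.3. Detection: 460/530 nm fluorescence.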

[6] = NFAT Signaling Pathway (AID 444); conditions: Jurkat NFAT-bla M1, carbachol, beta-lactamase ratio, 5 h; at 38 µM (top of the series) unless noted;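 note: carbachol stimulus at about its EC50 of 1 µM final; % is set by controls: 0 for no effect and ±100 for the full control effect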
Method in brief: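 Read-out: CCF4 FRET ratio (460 nm/530 nm) after 1 h RT dye loading, used for %activity and AC50 from titration series. Cells: Jurkat NFAT-β-lactamase/M1 line, treated with compound plus 1 uM carbachol for 5 h, 37 °C.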

[7] = at 38 µM (top of the series) unless noted

**Q.** What does the source list for `CN(C)CCCc1cc(C(=O)Nc2ccc(-c3ccncc3)cc2)ccc1O`?
**A.** Potency [1]: 39.8 µM (active); Potency [2]: > 46 µM (inactive); Potency [3]: > 46 µM (inactive); outcome [4]: inactive

**Q.** With `CCCCCC[C@@H]([C@@H](C)O)n1cnc2c(N)ncnc21` as the compound, how does the Potency [3] read?
**A.** Its Potency is > 46 µM (inactive).

**Q.** What about the outcome [4] of the same compound?
**A.** Its outcome is “inactive”.

**Q.** What does the source list for `NC(=Nc1ccccc1)NC(=O)c1nc(Cl)c(N)nc1N`?
**A.** Potency [1]: 12.6 µM (active); Potency [2]: > 46 µM (inactive); Potency [3]: > 46 µM (inactive); outcome [4]: inactive

**Q.** Which activity, negative = inhibition [5, 7] does the source give for `CCCCCCN(CCCCCC)C(=O)Cc1c(-c2ccc(F)cc2)[nH]c2ccccc12` here?
**A.** Its activity, negative = inhibition is 6.88% (inactive).

**Q.** What about the Potency [3] of the same compound?
**A.** The Potency was > 46 µM (inactive).

**Q.** What about the outcome [4] of the same compound?
**A.** Its outcome is “inactive”.

**Q.** Which results are given for `N#C/C(=C\c1ccc(O)c(O)c1)C(=O)NCCc1ccccc1`?
**A.** Potency [1]: 10 µM (active); activity, negative = inhibition [5, 7]: -24% (inactive); Potency [3]: > 46 µM (inactive); outcome [4]: inactive

**Q.** For `CCCc1c(-c2ccc(O)cc2)nn(-c2ccc(O)cc2)c1-c1ccc(O)cc1`, which Potency [1] is on record?
**A.** Its Potency is 15.8 µM (active) and 20 µM (active).

**Q.** And the Potency [2]?
**A.** The Potency was > 46 µM (inactive).

**Q.** And the Potency [3]?
**A.** The Potency was > 46 µM (inactive).

**Q.** And the outcome [4]?
**A.** The outcome was “inactive”.

**Q.** Which activity change, negative = inhibition [6] does the source give for `COc1ccccc1N1CCN(CCCNc2c(C)c(=O)n(C)c(=O)n2C)CC1` here?
**A.** The activity change, negative = inhibition was -22.9% (inactive).

**Q.** And the activity, negative = inhibition [5, 7]?
**A.** The activity, negative = inhibition was 0.762% (inactive).

**Q.** And the Potency [2]?
**A.** Its Potency is > 46 µM (inactive).

**Q.** And the Potency [3]?
**A.** The Potency was > 46 µM (inactive).

**Q.** What about the outcome [4] of the same compound?
**A.** Its outcome is “inactive”.

**Q.** For `NCCCNCCCCNCCCN`, which Potency [1] is on record?
**A.** Its Potency is “inactive and 15.8 µM (active)”.

**Q.** What about the activity, negative = inhibition [5, 7] of the same compound?
**A.** The activity, negative = inhibition was -4.41% (inactive).

**Q.** What about the Potency [3] of the same compound?
**A.** Its Potency is > 46 µM (inactive).

**Q.** What about the outcome [4] of the same compound?
**A.** Its outcome is “inactive”.

**Q.** Which Potency [2] does the source give for `N[C@H](C(=O)O)[C@H](O)C(=O)O` here?
**A.** The Potency was > 46 µM (inactive).

**Q.** What about the Potency [3] of the same compound?
**A.** Its Potency is > 46 µM (inactive).

**Q.** And the outcome [4]?
**A.** The outcome was “inactive”.

**Q.** With `O=C(O)c1ccccc1Nc1cccc(OCc2ccc3ccccc3n2)c1` as the compound, how does the Potency [1] read?
**A.** Its Potency is 12.6 µM (active) and 1 µM (active).

**Q.** And the Potency [2]?
**A.** The Potency was > 46 µM (inactive).

**Q.** And the Potency [3]?
**A.** Its Potency is > 46 µM (inactive).

**Q.** And the outcome [4]?
**A.** The outcome was “inactive”.

**Q.** For `CC(C)NC[C@H](O)COc1ccc(CC(N)=O)cc1`, which activity, negative = inhibition ([5]; at 17.2 µM (top of the series)) is on record?
**A.** The activity, negative = inhibition was 2.19% (inactive) and -5.69% (inactive).

**Q.** What about the activity, negative = inhibition ([5]; at 38 µM (top of the series)) of the same compound?
**A.** The activity, negative = inhibition was 0.94% (inactive) and 14.3% (inactive).

**Q.** What about the outcome [4] of the same compound?
**A.** Its outcome is “inactive”.

**Q.** With `CCCCCCC/C=C\CCCCCCCCC(=O)O` as the compound, how does the Potency [1] read?
**A.** The Potency was 31.6 µM (active).

**Q.** And the activity, negative = inhibition [5, 7]?
**A.** Its activity, negative = inhibition is -1.08% (inactive).

**Q.** What about the Potency [3] of the same compound?
**A.** The Potency was > 46 µM (inactive).

**Q.** And the outcome [4]?
**A.** Its outcome is “inactive”.

**Q.** For `CCc1ccc2c(-c3cccc(Cl)c3)nc(=O)n(CC)c2n1`, which Potency [1] is on record?
**A.** The Potency was 0.126 µM (active).

**Q.** And the Potency [2]?
**A.** The Potency was > 46 µM (inactive).

**Q.** What about the Potency [3] of the same compound?
**A.** Its Potency is > 46 µM (inactive).

**Q.** What about the outcome [4] of the same compound?
**A.** Its outcome is “inactive”.

**Q.** For `CN1CCc2cc(Cl)c(O)cc2[C@@H](c2ccccc2)C1`, which Potency [2] is on record?
**A.** Its Potency is > 46 µM (inactive).

**Q.** What about the Potency [3] of the same compound?
**A.** Its Potency is > 46 µM (inactive).

**Q.** And the outcome [4]?
**A.** The outcome was “inactive”.
